Measured values taken from PubChem BioAssay AID686978 (National Center for Advancing Translational Sciences (NCATS), 2013).
“And” between values parts separate entries of the source, which are not always exact repeats. Equal entries are not always repeated. Out of some 420,000 compounds screened, about 64,000 (15%) were called active. About 27% were inconclusive and are not listed. Only a sample is shown. A number with no mark means an inactive call. Calls follow the shape of the dose curve; as a rule, active = well fitted inhibition curve with a large enough effect; inconclusive = small, poorly fitted or top-dose-only effect; inactive = flat fitted curve, though single readings scatter.

test: qHTS for Inhibitors of human tyrosyl-DNA phosphodiesterase 1 (TDP1): qHTS in cells in absence of CPT; details: DT40 Tdp1-/- hTDP1 cells, no CPT, ATP luminescence, 48 h; activity change, negative = growth inhibition: at 46.2 µM (top of the series); also: nearly all actives have a fitted effect of over 55% in size
Outline: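 Luminescent ATP content (CellTiter-Glo) served as the growth readout. Knockout chicken DT40 cells expressing human TDP1 were exposed to compounds without camptothecin for a minimum 48 hr at 37 °C.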
% is scaled to controls: 0 for no effect and ±100 for the full control effect; potency is read from the fitted curve at half-maximal effect.

Structure (SMILES)	activity change, negative = growth inhibition	Potency
CN=C(c1ccccc1)c1c(C)cccc1C	-12.2%	–
CCOc1cc(C2C(C(=O)c3ccco3)=C(O)C(=O)N2Cc2ccccc2)ccc1O (centres undefined)	-10.7%	–
N#Cc1c(NC(=O)CCCl)sc2c1CCCCC2	–	18.4 µM (active)
COC(=O)c1cc(NC(=O)CCc2c(C)nc3c4c(C)cc(C)nc4nn3c2C)cc(C(=O)OC)c1	-21.8%	–
CN(CC(=O)NCCc1ccccc1)S(=O)(=O)c1cnc[nH]1	18.4%	–
COc1cc(/C=C2\CCCc3c2nc2ccccc2c3C(=O)O)cc(Cl)c1O	10.6%	–
O=C(CCN1CCN(C/C=C/c2ccccc2)CC1)Nc1cccc(F)c1	0.43%	–
CCc1ccccc1NC(=O)c1ccc(F)c(S(=O)(=O)NC2CCCCCC2)c1	-7.92%	–
CCOC(=O)CSc1nnc(-c2ccc([N+](=O)[O-])cc2)o1	-10.3%	–
COc1cccc(C(=O)Nc2cc3c(cc2Br)OCCCO3)c1	-42%	–
CCOC(=O)NCc1ccc2c(c1)OCO2	-1.31%	–
Cc1cc(C(=O)Nc2c(C)nn(Cc3ccccc3)c2C)on1	3.16%	–
CCOc1cc(CNCc2ccccn2)ccc1OCC(=O)NC(C)(C)C	-73.4%	–
CCOc1c(N2CCCCC2)c(=O)c1=O	-12.1%	–
Cc1cccc(-n2c(C)cc(/C=N/NC(N)=S)c2C)c1	–	5.8 µM (active)
COc1cccc(-c2cnc3c(NC(C)=O)cc(-c4cc(F)ccc4OC)cn23)c1	–	23.1 µM (active)
CC1CCCC(C)N1/N=C/c1ccccc1OC(F)F (centres undefined)	-23.5%	–
Cc1cc(C(=O)CCl)c(C)n1CC1COc2ccccc2O1 (centres undefined)	–	2.59 µM (active)
Cc1ccccc1OCC(=O)Nc1ccc2c(c1)ncn2C	-1.77%	–
CN(C)S(=O)(=O)c1ccc(NC(=O)N2CCOCC2)cc1	-20.5%	–
CCOC(=O)CC1C(=O)NCCN1C(=O)COc1ccc(Br)cc1C (centres undefined)	-1.36%	–
COc1cc(/C=C(/NC(=O)c2ccc(Cl)cc2Cl)C(=O)O)cc(OC)c1OC	-3.62%	–
CCOCc1nnc(NC(=O)CSc2ccc(C)cc2)s1	-19.2%	–
Oc1c(Cl)cc(Cl)c(Cl)c1Cc1c(O)c(Cl)cc(Cl)c1Cl	–	4.22 µM (active) and 23.1 µM (active) and 2.59 µM (active)
COc1ccc(NC(=O)N2CCCC(c3nc(-c4ccc(F)cc4)no3)C2)cc1 (centres undefined)	-18.8%	–
CC(OC(=O)c1cc2ccccc2o1)C(=O)Nc1ccc(N2CCOCC2)cc1 (centres undefined)	-12.7%	–

Structure (SMILES)	activity change, negative = growth inhibition	Potency
CC(=O)Nc1ccc(NC(=O)c2ccc3c(c2)C(=O)N(c2ccccc2C)C3=O)cc1	5.82%	–
CO[C@H]1[C@@H](O)[C@H](N)[C@@H](O[C@H]2O[C@H]([C@H](C)N)CC[C@H]2N)[C@H](O)[C@@H]1N(C)C(=O)CN	-9.26%	–
CN(Cc1ccccc1)CC(O)COc1ccc(CNCc2cc3ccccc3s2)cc1 (centres undefined)	–	29.1 µM (active)
Cc1nc2cnc(Nc3ccccc3)nc2n(C[C@H]2CCCO2)c1=O	-7.1%	–
COC(=O)c1c(NC(=O)c2c(Cl)cnn2C)sc(C)c1C	-17.9%	–
CCn1ccnc1CNC(=O)CC1C(=O)NCCN1Cc1ccc(F)cc1Cl (centres undefined)	1.09%	–
O=C1c2ccccc2C(=O)N1c1ccc(S(=O)(=O)N2CCOCC2)c2ccccc12	-11.7%	–
COc1ccc(CSc2nnnn2-c2ccc(C(=O)O)cc2)cc1	2.56%	–
COc1ccc2ccn(C)c2c1	3.79%	–
CCCc1nc2sc3c(c2c(=O)n1NC(=O)CCCl)CCCC3	–	29.1 µM (active)
CN(C)S(=O)(=O)c1cccc(C(=O)Nc2cccnc2)c1	-5.49%	–
CNC(=O)c1ccc(-c2nc(CN3CCc4ccccc43)c(C)o2)cc1	–	20.6 µM (active)
O=C(CN1CCCCC1)Nc1ccccc1C(=O)NC1CC1	-14.5%	–
COC(=O)Cn1c2ccc(C)cc2c2nc(C)sc21	-12.8%	–
O=C(Oc1ccc(C(=S)N2CCOCC2)cc1)c1ccc(F)cc1	-29.3%	–
Cn1cc(CN2CCC(C(O)CCc3ccccc3)CC2)c(-c2ccccc2F)n1 (centres undefined)	-15.1%	–
CN(Cc1c(F)cccc1Cl)S(=O)(=O)c1cccs1	–	inactive
Cc1c(C)n(Cc2ccc(Cl)cc2)c2ccc(C(=O)NCCc3ccc(S(N)(=O)=O)cc3)cc12	–	25.9 µM (active)
CCn1cc(NC(=O)Nc2ccc(OC)c(OC)c2)c(C(N)=O)n1	-6.75%	–
Cc1cccc(C(=O)NCC(=O)OCC(=O)N2CC3(C)CC2CC(C)(C)C3)c1 (centres undefined)	2.52%	–
COCC1CCCN(C(=O)c2ccc3oc(C(C)C)nc3c2)C1 (centres undefined)	6.37%	–
COc1ccc(NC(=O)N2CCCC(C(=O)Nc3ccccc3OC)C2)cc1 (centres undefined)	-1.09%	–
C/C(=N\NC(=O)CCn1nc(C)cc1C)C(C)(C)C	-4.5%	–
Cc1ccc(C(=O)O/N=C(\N)c2ccccn2)cc1Cl	-22.4%	–
COc1ccccc1C(=O)NCCC(=O)NC1=NCCS1	-8.48%	–
COc1ccc(SCc2noc(C(=O)NCC3CCCO3)c2C(=O)O)cc1 (centres undefined)	0.709%	–

Structure (SMILES)	activity change, negative = growth inhibition	Potency
S=C(NCc1ccco1)Nc1ccc2c(c1)OCCO2	-15.8%	–
COc1cccc(OC)c1C(=O)Nc1sc2c(c1C(N)=O)CCCC2	-1.68%	–
Cc1nn(CC(=O)NC2CCCCC2)c(=O)c2cccn12	7.78%	–
CCOC(=O)Cn1c(SC)nc2sc3c(c2c1=O)CC(C)(C)OC3	–	14.6 µM (active)
CC(C)OC(=O)CC(=O)CC(O)c1cccc([N+](=O)[O-])c1 (centres undefined)	-12.4%	–
CC(=O)c1ccc(NC(=O)CCc2nnc3ccc(NCc4ccco4)nn23)cc1	-26.2%	–
O=C(NCC1CCCO1)c1cc2c(s1)CCCC2 (centres undefined)	6.28%	–
Cc1cn(C2CC(O)C(CO)O2)c(=O)n(CCCc2ccccc2)c1=O (centres undefined)	-14.7%	–
Cc1cc(C)cc(NC(=O)C(c2ccccc2)N2CCN(CC(=O)N3CCCC3)CC2)c1 (centres undefined)	-3.14%	–
O=C1CC(c2ccccc2)CC2=C1C(c1ccco1)n1nc(C(F)(F)F)nc1N2 (centres undefined)	–	14.1 µM (active)
O=C(NCc1ccc(F)cc1F)[C@@H]1CCCN1C(=O)[C@@H]1CCCN1C(=O)c1cccc(Cl)c1	-41.3%	–
CCOC(=O)c1c(-c2ccc(C)cc2)csc1/N=C(\C)C1=C(O)c2ccccc2C1=O	–	18.4 µM (active)
C[C@H](CO)N1C[C@H](C)[C@@H](CN(C)S(=O)(=O)c2ccc(F)cc2)OCc2cnnn2CCCC1=O	-20.3%	–
CN(c1ccccc1)c1nc(N)c([N+](=O)[O-])c(NCc2ccco2)n1	-21.3%	–
C=CCNC(=O)c1csc(-c2ccccc2)n1	-15.1%	–
S=c1[nH]nc(CSCc2ccc(Cl)cc2Cl)n1-c1ccccc1	–	15.8 µM (active)
O=C(c1cc2ccccc2s1)N1CCN(c2ccccn2)CC1	-1.53%	–
O=Cc1ccc(OCc2cn3ccccc3n2)cc1	-22.8%	–
Cc1cccc(C)c1NC(=O)CSc1nnc(-c2ccccc2)n1Cc1ccc2c(c1)OCO2	-17.4%	–
O=c1c2cc(-c3ccccc3)sc2nc2n1N=C(c1cccs1)CS2	–	23.1 µM (active)
COc1ccc([N+](=O)[O-])cc1NC(=O)CC1SC(=Nc2cccc(C)c2C)N(/N=C(\C)c2ccc(C)cc2)C1=O (centres undefined)	-1.02%	–
Cc1cccc(-n2c(O)c(C=Nc3ccccc3N)c(=O)[nH]c2=O)c1	-6.79%	–
Cn1cc(-c2nc3cncnc3n(-c3ccccc3)c2=O)c2ccccc21	-24.1%	–
CN1/C(=c2/s/c(=C3/C(=O)N(c4ccccc4)NC3=Nc3ccccc3)n(C)c2=O)C(C)(C)c2ccccc21	–	11.6 µM (active)
O=C(O)c1ccccc1-c1ccccc1C(=O)NCc1cccnc1	-1.27%	–
Cc1nnc(SCc2cc(=O)c3cc(F)ccc3[nH]2)n1C	12%	–

Structure (SMILES)	activity change, negative = growth inhibition	Potency
COc1c(C=O)c(CCN(C)C(=O)c2ccc(F)cc2)cc2c1OCO2	-2.12%	–
COc1ccc2c(C)c(CCC(=O)NC3CC3)c(=O)oc2c1C	–	16.4 µM (active)
CN(CC(=O)Nc1c(Cl)cccc1Cl)C(=O)CC1OC(=O)c2ccccc21 (centres undefined)	2.57%	–
CN(Cc1ccccc1F)C(=O)C(Cc1ccccc1)NC(=O)c1ccccc1 (centres undefined)	–	16.4 µM (active)
C=CCn1c(COc2ccccc2)nnc1SCC(=O)NCC(=O)OCC	-27.1%	–
C/C(CC(=O)Nc1ccc(N(C)C)cc1)=N\NC(=O)c1ccccc1F	6.54%	–
CC(=O)Cc1nsc(NC(=O)c2csc3c2CCCC3)n1	-18.5%	–
O=C(O)CCCCOn1ccnc1	-5.4%	–
O=C(CN1C(=O)NC2(CCCCC2)C1=O)N1CCN(C(=O)c2cccs2)CC1	-3.5%	–
CC(C)=CCN1CCN(Cc2cc3ccccc3[nH]2)CC1CCO (centres undefined)	12.1%	–
O=C(CSc1nc2ccccc2[nH]1)N/N=C/C=C\c1ccccc1[N+](=O)[O-]	–	20.6 µM (active)
C[C@@H](O)c1nc2ccccc2n1N	10.4%	–
CCOc1ccccc1C(=O)Nc1ccc2c(c1)N(C)C(=O)c1ccccc1S2	–	3.66 µM (active)
CCOc1cc2ccccc2cc1C(=O)Nc1ccccn1	-22.9%	–
CC/S(CC1CC1(Cl)Cl)=N\S(=O)(=O)c1ccc(C)cc1 (centres undefined)	-13.4%	–
COc1ccc(CCNC(=O)CCCCCNC(=O)N2CCn3c2nc2ccccc23)cc1OC	-26.2%	–
Cc1onc(-c2ccccc2)c1-c1nnc(COC(=O)c2ccc(N(C)C)cc2)o1	–	20.6 µM (active)
CC(=O)c1nn(-c2ccccc2)c(=Nc2ccccc2)cc1C	-19.2%	–
O=C1COc2c1ccc(O)c2O	0.378%	–
COC(=O)c1cccc(-n2[nH]nnc2=S)c1	-16.2%	–
C=CCn1c(=O)n(C)c2c(=O)n(C)c(=O)n(C)c21	-9.27%	–
O=C(COC(=O)Cc1ccc(Br)cc1)Nc1ccc(N2CCOCC2)cc1	10%	–
Cc1ccccc1N1CCN(CC(=O)NCc2ccc(Cl)cc2)CC1	-29%	–
COC(=O)c1cc(NC(=O)CC2C(=O)NCCN2C(=O)c2ccc(F)cc2)cc(C(=O)OC)c1 (centres undefined)	0.411%	–
Cc1cccc(CN2CCC(n3nccc3NC(=O)c3ccccc3C)CC2)n1	0.0568%	–
O=C1c2ccccc2C(=O)N1CCc1nn[nH]n1	-5.45%	–
